ERp5 inh = inhibitors of ERp5-driven insulin aggregation, primary screen, biochemical, turbidity, absorbance 650 nm, single point | hit rate 0.05% among 350,000 | inhibition, % at 9.99 µM | 90 min;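 active means mean replicate inhibition above about 25%, with every replicate also reaching it, limit read from the data, passing the limit was not always enough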
PGC1a acetyl inh = inhibitors of PGC1a acetylation signal, primary screen, cell-based, U2OS, AlphaScreen, inhibitor mode; AlphaScreen anti-acetyl-lysine; with virally co-expressed GCN5 acetyltransferase; inhibition, % at 15.6 µM; hit rate 0.17% among 350,000;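 active means every replicate shows inhibition of at least 40%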;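 further: 0% = neutral control wells and 100% = positive control wells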
ERAP1 inh = human ERAP1 aminopeptidase inhibitors, primary screen, biochemical, single point, plate reader; recombinant ERAP1, Leu-AMC fluorescence, 60 min; hit rate 0.15% among 340,000; inhibition, % at 10.7 µM;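 active means mean replicate inhibition of at least 30%, or all replicates individually reaching that 30% level; inactive means mean below 30% and not every replicate reaching it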;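 further: 0% = neutral control wells and 100% = L-leucinethiol positive control wells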
CaV13 ICDI inh = Disruptors of the CACNA1D IQ motif to Ca2+-dependent inactivation inhibitor domain association, primary screening, Förster resonance energy transfer in intact living …; HEK cells, CFP/YFP FRET ICDI-IQ, plate reader, 10 min; percent FRET-ratio fall versus neutral wells; hit rate 0.098% among 340,000; AID 743397; inhibition, % at 12.3 µM;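 active means mean replicate inhibition of at least 30% and at least 1% of replicates passing that level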;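 further: 0% = median of the neutral control wells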
PDI inh = inhibitors of human PDI, primary screen, biochemical, turbidity, single point, plate reader. Protein disulfide-isomerase (Homo sapiens), P07237. PDI insulin aggregation turbidity, A650, 90 min. inhibition, % at 10 µM. hit rate 0.052% among 350,000. AID 588391, 2011;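 active means mean inhibition across replicates of 30% or more, whatever share of single replicates reach that level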
Target sequence (P07237 whole entry, looked up): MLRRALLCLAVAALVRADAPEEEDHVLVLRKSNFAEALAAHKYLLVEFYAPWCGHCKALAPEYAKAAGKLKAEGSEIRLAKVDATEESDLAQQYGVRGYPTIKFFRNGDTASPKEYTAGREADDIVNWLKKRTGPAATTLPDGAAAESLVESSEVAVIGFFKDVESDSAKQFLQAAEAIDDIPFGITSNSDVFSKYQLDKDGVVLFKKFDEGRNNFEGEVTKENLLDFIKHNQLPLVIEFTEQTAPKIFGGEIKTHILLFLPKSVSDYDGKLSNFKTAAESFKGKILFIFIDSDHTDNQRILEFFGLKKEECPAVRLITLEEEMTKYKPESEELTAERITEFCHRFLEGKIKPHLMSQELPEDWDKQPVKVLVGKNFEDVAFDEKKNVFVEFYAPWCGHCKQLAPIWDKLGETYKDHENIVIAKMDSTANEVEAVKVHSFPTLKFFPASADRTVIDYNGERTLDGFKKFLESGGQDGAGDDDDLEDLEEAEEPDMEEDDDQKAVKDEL
PglD inh = C. jejuni PglD acetyltransferase inhibitors, primary screen, biochemical, DTNB colorimetric, single point; purified PglD enzyme, DTNB colorimetric CoA detection; inhibition, % at 12.5 µM; hit rate 0.098% among 360,000; in the data active means inhibition above about 16%, passing the limit was not always enough
PglD confirm = PglD acetyltransferase inhibitors, confirmation, biochemical, DTNB absorbance, single point, cherry-picked samples. shares compounds with PglD inh. Purified C. jejuni PglD, DTNB absorbance 412 nm. inhibition, % at 20 µM. 320 tested, under 10 active. AID 743156, 2013;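 active means mean inhibition across replicates of at least 20% with every single replicate also at 20% or more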;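 further: initial rate of CoA release by acetyl transfer from AcCoA to the UDP-4-amino sugar; 0% = median of neutral control wells and 100% = median of positive control wells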
Numbers without * were called inactive; . = no result given. An excerpt weighted towards active compounds, which were near 0.46% of everything screened.

SMILES | ERp5 inh | PGC1a acetyl inh | ERAP1 inh | CaV13 ICDI inh | PDI inh | PglD inh | PglD confirm
COCC(=O)N(C)C[C@@H]1Oc2cc(C#CC(C)(C)O)ccc2S(=O)(=O)N([C@H](C)CO)C[C@H]1C | -37.1 | -5.3 | -0.5 | . | . | -5.1 | .
CN(CC(=O)N1CCN(Cc2ccccc2)CC1)S(=O)(=O)c1cccc2nsnc12 | -7.4 | . | -1.2 | -3.3 | -1.4 | . | .
CCCCCCNC(=O)O[C@@]12CN(S(=O)(=O)c3ccc(C)cc3)C[C@]1(O)Cn1c(=O)n(CCCCCC)c(=O)n1C2 | 6.3 | 68.9* | 0.0 | -3.9 | -6.3 | 1.3 | .
CCCOc1ccc(S(=O)(=O)NCCN2CCOCC2)c2ccccc12 | . | -6.5 | . | -0.1 | -4.1 | 22.5* | 1.4
COC(=O)c1ccc(COc2ccc(C)cc2[N+](=O)[O-])o1 | 1.5 | 14.4 | 1.9 | -4.4 | 6.9 | -1.9 | .
Cc1noc(C)c1S(=O)(=O)Nc1ccc2c(c1)C(=O)N([C@@H](C)CO)C[C@H](C)[C@@H](CN(C)C)OCCCC[C@H](C)O2 | 1.1 | 9.7 | -1.0 | . | . | -1.0 | .
c1cc[n+](CCC[n+]2ccccc2)cc1 | 0.0 | 7.0 | 110.1* | -17.8 | -0.6 | -5.9 | .
O=C(O)c1cccnc1SC1CC(=O)N(Cc2ccccc2)C1=O (stereo not given) | . | 0.0 | . | -5.7 | -6.4 | 39.0* | 1.6
O=C(NC1CCCCC1)c1cccc(NC(=O)c2ccccc2Cl)c1 | 0.0 | 4.0 | -0.7 | -8.9 | -0.4 | 22.2* | 1.3
O=C(O)c1ccc(-c2ccc(/C=C3\NC(=O)N(Cc4ccc(Cl)cc4)C3=O)o2)cc1 | 19.6 | 7.9 | -5.0 | 47.9* | 5.6 | -3.2 | .
COc1ccccc1OCc1ccc(C(=O)N(C)c2ccccc2)o1 | -1.2 | -5.3 | 0.8 | 38.7* | 2.8 | 3.0 | .
COC(=O)C1=CN(Cc2ccc(F)cc2)C=C(C(=O)OC)C1c1ccc(O)c(OC)c1 | -0.8 | . | 0.7 | 7.2 | -8.3 | -1.3 | .
CC(C)NC(=O)Nc1cccc2c1O[C@@H](CN(C)Cc1ccc(C(F)(F)F)cc1)[C@H](C)CN([C@@H](C)CO)C2=O | . | -10.8 | -1.2 | . | . | . | .
CCOc1ccc(S(=O)(=O)NCCN2CCOCC2)c2ccccc12 | . | -12.5 | . | -5.0 | 9.2 | -6.8 | .
O=C(c1cc(-c2ccc(Cl)cc2)on1)N1CCOCC1 | -8.9 | 0.9 | -3.1 | -7.1 | 5.4 | 23.9* | 1.5
N=c1c2c(ncn1Cc1ccco1)Oc1cc(O)ccc1C2c1ccccc1 (stereo not given) | -3.2 | -4.7 | . | -15.7 | 6.1 | -5.5 | .
COc1ccc(C(=O)NCc2nnc(SCC(=O)NC3CCCCC3)n2C)cc1 | -1.2 | . | 30.0* | -2.7 | 10.0 | -5.8 | .
COc1ccccc1CNC(=O)c1cc2ccccc2oc1=O | 20.8 | . | -0.5 | . | 4.8 | 32.0* | 8.3
O=S(=O)(Nc1ccc(-c2nc3cccnc3s2)cc1)c1cccs1 | 5.9 | . | -11.4 | -2.7 | . | -3.1 | .
COc1ccccc1C#Cc1ccc2c(c1)O[C@@H](CN(C)Cc1cccnc1)[C@H](C)CN([C@@H](C)CO)S2(=O)=O | 1.2 | 44.4* | -1.5 | . | . | -0.7 | .
CCS(=O)(=O)N(C)C[C@@H]1N[C@H](CO)[C@@H]1c1ccc(C#CC(C)C)cc1 | -6.2 | . | 0.1 | . | . | . | .
C/C(=N/NC(=O)c1cccs1)c1ccc(NC(=O)COc2ccc(Cl)cc2Cl)cc1 | . | 2.1 | . | -5.5 | -4.8 | 21.4* | 0.5
NC(N)=NN=C1CCC(c2ccccc2)CC1 (stereo not given) | -3.5 | -7.9 | -0.4 | -3.2 | 4.5 | 25.2* | 2.9
CC(C)(C)c1cc(N2CCOCC2)n2ncc(-c3ccccc3)c2n1 | -4.6 | -3.9 | 31.6* | -4.1 | -2.0 | 2.0 | .
C[C@@H]1O[C@@H](O[C@@H]2C(=O)c3c(O)cc(O)cc3O[C@H]2c2ccc(O)c(O)c2)[C@H](O)[C@H](O)[C@H]1O | -0.7 | . | -1.4 | -5.4 | 44.4* | 0.7 | .
SMILES | ERp5 inh | PGC1a acetyl inh | ERAP1 inh | CaV13 ICDI inh | PDI inh | PglD inh | PglD confirm
CCOC(=O)C1=C(C)N(c2ccccc2)C(=O)NC1c1cccc([N+](=O)[O-])c1 (stereo not given) | . | -2.0 | . | -4.0 | 1.5 | 21.3* | -4.1
C[C@@H]1CN([C@H](C)CO)S(=O)(=O)c2ccc(C#C[C@@H](C)O)cc2O[C@@H]1CN(C)C(=O)C1CCC1 | 6.6 | -10.1 | -0.8 | . | . | 4.8 | .
O=C(c1cccc(F)c1)N1CCCCN2[C@H](C1)[C@H](c1ccc(-c3ccccc3)cc1)[C@@H]2CO | 28.4* | 5.4 | 2.6 | . | . | -3.4 | .
CC(=O)Nc1cc(OC(C)=O)c2nonc2c1OC(C)=O | . | 44.2* | . | . | -6.4 | -4.6 | .
CCN1[C@@H]2c3ccc(/C=C/c4ccccc4)c(=O)n3C[C@H]1[C@H](CO)[C@H]2C(=O)N1CCOCC1 | 0.3 | . | 39.7* | . | . | -1.5 | .
C[C@@H]1CN([C@H](C)CO)C(=O)c2cccc(NC(=O)c3ccncc3)c2O[C@H]1CN(C)S(=O)(=O)c1cn(C)cn1 | -1.0 | 1.6 | 2.4 | . | . | 2.4 | .
CC(C)NC(=O)N(C)C[C@H]1OCCCC[C@H](C)Oc2ccc(NC(=O)Cc3ccccc3)cc2C(=O)N([C@@H](C)CO)C[C@@H]1C | 5.6 | -0.8 | -0.4 | . | . | 3.7 | .
Cc1ccc(CNC(=O)c2ccc(CS(=O)(=O)c3ccccc3)o2)cc1 | -5.9 | 43.9* | -4.2 | -2.2 | 0.5 | 13.6 | .
NC(=S)c1cc2ccc(O)cc2oc1=O | . | -22.4 | . | 12.9 | 6.2 | . | .
C[C@@H]1CN([C@@H](C)CO)C(=O)c2cc(NC(=O)c3ccncc3)ccc2O[C@@H](C)CCCCO[C@@H]1CN(C)S(=O)(=O)c1ccc(F)cc1 | 2.8 | 0.9 | 0.1 | . | . | 4.6 | .
NCc1csc(Nc2cc(Oc3ccccc3)ncn2)n1 | 2.6 | 12.0 | -1.2 | -4.8 | -3.8 | 21.4* | 0.3
O=C(C[C@@H]1CC[C@@H]2[C@H](COC[C@H](O)CN2Cc2ccc(Oc3ccccc3)cc2)O1)N1CCOCC1 | 9.0 | 1.1 | -0.8 | . | . | -2.5 | .
COCC(=O)N1CCC2(CC1)CN(Cc1ccccc1F)[C@H](CO)c1[nH]c3cc(OC)ccc3c12 | 0.4 | 6.2 | -15.4 | . | . | . | .
CCN1[C@@H]2c3ccc(-c4cccc(F)c4)c(=O)n3C[C@@H]2[C@@H](CO)[C@@H]1C(=O)OC | -5.6 | 10.6 | 3.6 | . | . | . | .
COCC#Cc1ccc2c(c1)O[C@H](CN(C)C(=O)CN(C)C)[C@H](C)CN([C@@H](C)CO)S2(=O)=O | -0.9 | 14.4 | 0.2 | . | . | 0.2 | .
O=[N+]([O-])c1ccc(O)c(C=Nc2cccc3ncccc23)c1 | -2.9 | 2.3 | -2.1 | -4.0 | -4.2 | 22.6* | 9.1
CN(C)C(=O)c1cccc(-c2ccc([C@H]3[C@@H](CO)N4CCCCN(C(=O)C5CCCC5)C[C@H]34)cc2)c1 | -1.0 | -7.7 | 1.6 | . | . | -1.2 | .
COc1ccc(CCN=C(N)NS(=O)(=O)c2ccc(OC)cc2)cc1 | . | -24.0 | . | -18.6 | 7.7 | -1.1 | .
Fc1ccc(CNC(=S)NCc2ccc(F)cc2)cc1 | -3.9 | 87.1* | -1.1 | 1.0 | -0.2 | . | .
C/C(=N/OCO/N=C(/C)c1ccc(F)cc1)c1ccc(F)cc1 | -0.9 | 2.5 | -2.0 | -2.2 | -4.1 | 25.9* | -0.3
